# Laboratory results published in the supplement of paper PMC10338343.
# ± gives the standard deviation. In all, about 8,200 sequences were measured (“pre-steady-state target cleavage rate”: median about 0.024, highest 2% from about 1.3 on). What follows is part of a selection rich in the highest values, with near analogues and random picks from the rest.
# Tested on: MIWI (PIWIL1) piRISC loaded with L1MC piRNA (30 nt)
# Assay: pre-steady-state target cleavage rate (min^-1); MIWI and MILI are mouse PIWI proteins and EfPiwi is from a freshwater sponge; tags in brackets are library labels; higher = faster piRNA-guided slicing of the target
# Conditions: guide: L1MC piRNA 5'p-UAACUAAAUACUAUGCAAGCUGUAGGUCCU
# Experimental: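 Cleave-'n-Seq: a library of target RNAs (target site embedded in constant flanks, ACAGCATTCCGCGTTAGTGATATCCG... 5' flank; DNA-blocked outside the site) at 0.1 nM was incubated with 1 nM active mouse MILI or MIWI piRISC (synthetic 5'-monophosphorylated piRNA guide) with or without 500 nM mouse GTSF1 at 33 °C for 1 min to 16 h. Uncleaved targets were sequenced and normalised to non-target controls, and the pooled three trials were fitted to a burst-and-steady-state model to give the pre-steady-state cleavage rate (min^-1; k3 is constrained to at most 1e-4). Sequence is the target site only; target names encode pairing extent (gX:gY) and contiguous / 1-mismatch / 2-mismatch / bulge geometry. Fits with R² ≤ 0 are excluded.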
# [1] = auxiliary factor: 500 nM mouse GTSF1
# [2] = auxiliary factor: none (no GTSF1)
Sequence,pre-steady-state target cleavage rate [1],pre-steady-state target cleavage rate [2]
UCCUCCAUACAGCUUGCAUAGUAUUUAGUUA,0.364 ± 0.019,0.0335 ± 0.0051
AGGACCAACAGCUUGCAUAGUAUUUAGAUA,0.509 ± 0.045,0.0557 ± 0.011
UCCACCUACAGCUUACAUAGUAUUUAGUUA,0.753 ± 0.034,0.0222 ± 0.0039
UCCUGGAUGAGCUUGCAUAGUAUUAAGUAA,0.197 ± 0.036,0.0178 ± 0.0055
UCGACCUACGAGCUUGCAUAGUAUUUAGUUA,0.737 ± 0.077,0.0529 ± 0.011
UCCACCUACAGCUUGCGUAGUAUUUAGUUA,1.26 ± 0.049,0.0423 ± 0.0094
UCCUGGUUCAGCUUGCAUAGUUUUUAGUUA,0.242 ± 0.031,0.0386 ± 0.0094
UCGACUCUACAGCUUGCAUAGUAUUUAGUUA,1.48 ± 0.06,0.0579 ± 0.0096
UGAGACCUACAGCUUGCAUAGUAUUUAGUUA,1.49 ± 0.1,0.0826 ± 0.015
AGGACCUACAGCUUGAAUAGUAUUUAGUUA,1.44 ± 0.059,0.0532 ± 0.01
UCGACCUACAGCUAGGAUAGUAUUUAGUUA,1.29 ± 0.064,0.00874 ± 0.0021
UCCUCCUACACCUAGCAUAGUAUUUAGUUA,0.657 ± 0.057,0.0111 ± 0.0022
ACGACCUACAGCUUGCUUAGUAUUUAGUUA,1.57 ± 0.074,0.0527 ± 0.013
UCCUGGAUCAGCUUGCAAACUAUUUAGUUA,0.0815 ± 0.0098,0.00677 ± 0.003
UCGACCUUCAGCUUGGAUAGUAUUUAGUUA,1.49 ± 0.05,0.0525 ± 0.0074
UCCACCUUCAGCUUGCUUAGUAUUUAGUUA,1.16 ± 0.037,0.0231 ± 0.005
UCCUGCUUCAGCUUGCAUAGUAAUUAGUUA,0.823 ± 0.043,0.0173 ± 0.0042
UCCUGGAUGAGCUUGCAUAGUAUUAUGUUA,0.194 ± 0.027,0.0102 ± 0.0042
UCCUGGUACAGCUUGCAUAGUAAAUUCAAA,0.00975 ± 0.0053,
UCGACGAACAGCUUGCAUAGUAUUUAGUAA,0.962 ± 0.062,0.0577 ± 0.013

Sequence,pre-steady-state target cleavage rate [1],pre-steady-state target cleavage rate [2]
UCGACCUACAGCUUGCGAUAGUAUUUAGUUA,0.0797 ± 0.02,
UCCUGGUCCAGCUUGCAUAGUAUUUAGUUA,0.717 ± 0.055,0.0383 ± 0.0079
UGCACCUACACCUUGCAUAGUAUUUAGUUA,0.967 ± 0.059,0.0415 ± 0.0067
UCCUGCUACUGCUUGCAUAGUAUAUAGUUA,0.226 ± 0.024,0.0142 ± 0.0034
UCGACCUUCAGCUUGCAUAGUAUUUAGUUA,1.51 ± 0.047,0.0696 ± 0.012
UCCACCUACGCUUGCAUAGUAUUUAGUUA,0.998 ± 0.04,0.0451 ± 0.0077
AGGACCCACAGCUUGCAUAGUAUUUAGUUA,1.47 ± 0.093,0.0682 ± 0.0093
UCCACCUACAGCAAGCAUAGUAUUUAGUAA,0.507 ± 0.042,
AGGACGUACAGCUUGCAUAGUAUUUAGUUA,1.19 ± 0.048,0.0866 ± 0.014
AGGACCUACACCUUGCUUAGUAUUUAGUUA,1.17 ± 0.057,0.046 ± 0.0082
UCCUGGAUGAGCUACCAUAGUAUUUAGUUA,0.0107 ± 0.0041,
UCCUGCUUGUGCUUGCAUAGUAUUUAGUAA,0.133 ± 0.019,0.0144 ± 0.0036
UCGACCUGCAGCUUGCAUAGUAUUUAGUUA,1.41 ± 0.072,0.0674 ± 0.013
AGGACCUACAGCUCGCAUAGUAUUUAGUUA,1.35 ± 0.068,0.0694 ± 0.013
UGGACCUACAGCUUGCAUAGUAUUUCGUUA,0.411 ± 0.054,0.0397 ± 0.0067
UCCUGGUUCAGCUAGCAUAGUAUUUAGUUA,0.872 ± 0.045,0.0169 ± 0.004
UCCACCUACAGUUUGCAUAGUAUUUAGUUA,0.892 ± 0.072,0.0474 ± 0.0076
AGGACCUUCAGCUUCCAUAGUAUUUAGUUA,0.101 ± 0.023,0.00546 ± 0.0024
UCCACCUAGAGCUUGCAUAGUUUUUAGUUA,0.22 ± 0.03,0.0119 ± 0.0015
UCCACCUACAGCUUGGAUAGUAUUUAGUUA,1.44 ± 0.056,0.0469 ± 0.0082

Sequence,pre-steady-state target cleavage rate [1],pre-steady-state target cleavage rate [2]
UCCUGCUACAGCUCUGCAUAGUAUUUAGUUA,0.851 ± 0.058,0.0138 ± 0.003
UCCUGCAACAGCUUGCAUAGUAUAUAGUUA,0.844 ± 0.063,0.0237 ± 0.0057
UCCUGGAUCAGCCUGCAUAGUAUUUAGUUA,1.02 ± 0.045,0.0431 ± 0.008
UGGACCUACAGCUUGCAUAGUAUUAAGUUA,0.719 ± 0.06,0.0363 ± 0.006
UCCUGCAUGAGCUUGCAUAGUAUUUAGUUA,0.92 ± 0.051,0.0506 ± 0.01
UCCACCUACAGCUUAGCAUAGUAUUUAGUUA,1.02 ± 0.03,0.0144 ± 0.0034
UCCUGGAUGUGCUUGCAUAGUAUUUUGUAA,0.0569 ± 0.016,0.00775 ± 0.0023
UCCUGGAUCAACUUGCAUAGUAUUUAGUUA,1.01 ± 0.051,0.0248 ± 0.0054
UGGACCUUCAGGUUGCAUAGUAUUUAGUUA,1.14 ± 0.099,0.0476 ± 0.01
UGGACCUACAGCUUCAUAGUAUUUAGUUA,1.36 ± 0.077,0.0221 ± 0.0047
UGGACCUACAGCUUGCAUAGCAUUUAGUUA,0.379 ± 0.025,0.0275 ± 0.0061
AGGUCCUACAGCUUGGAUAGUAUUUAGUUA,1.39 ± 0.072,0.079 ± 0.014
AGGCCUACAGCUUGCAUAGUAUUUAGUUA,1.41 ± 0.075,0.107 ± 0.019
UCGACCUACACGCUUGCAUAGUAUUUAGUUA,1.23 ± 0.063,0.0454 ± 0.0074
UCCUGCUACAGCUUGCAUAGUAUUUUAGUUA,0.817 ± 0.067,0.0107 ± 0.0028
UCCUGGAACACUUGCAUAGUAUUUAGUUA,0.596 ± 0.032,0.0132 ± 0.0044
AGGAGCUUCAGCUUGCAUAGUAUUUAGUUA,1.48 ± 0.047,0.0864 ± 0.015
UCCUGGAACAGCUUGCAUAGUAUCUUAGUUA,0.777 ± 0.046,0.0258 ± 0.0072
UCGAGGUACAGCUUGCAUAGUAUUUAGUUA,1.04 ± 0.066,0.0604 ± 0.0095
